# Test results: paper PMC4552634, “A New Set of Chemical Starting Points with Plasmodium falciparum Transmission-Blocking Potential for Antimalarial Drug Discovery” (PLoS ONE, 2015)
# Like-named read-outs stand apart in the source and are kept apart here. Out of some 13,000 compounds screened, about 3,200 (25%) showed an effect of 50% or more. This is one part of the list.
# Test system: P. falciparum stage V gametocytes
# Set-up: BacTiter-Glo ATP luminescence viability of purified stage V gametocytes in 384-well plates, per cent inhibition versus DMSO
# Details: 48 h, 5 µM, inhibitor
Structure (SMILES),% Inhibition,% Inhibition (% Inhibition)
CCC(C)NC(=O)Nc1ccc(-c2cccc(-c3nc4c(C)cccc4[nH]3)c2)cc1 (stereo not shown) [TCMDC-133238],-3.731%,–
COc1ccc(NC(=O)CCNc2cc(C)nc(NCc3ccccc3C)n2)cc1 [TCMDC-134899],34.68%,–
CN1CCN(Cc2cccc(-c3cc4nccc(Nc5ccc(Oc6ccccc6)cc5)c4cc3Cl)c2)CC1 [TCMDC-138460],0.7486%,–
CC(C)Cn1ccc2c3c(N)nc(N)nc3ccc21 [TCMDC-137997],21%,–
CN(C)c1ccc(-c2ccc(C(=O)NC3CCN(Cc4ccc(C(C)(C)C)cc4)CC3)s2)cc1 [TCMDC-134354],-40.81%,–
O=C(Nc1cccc(-c2ccc(-c3nc4ccccc4[nH]3)cc2)c1)Nc1ccc(F)c(F)c1F [TCMDC-133230],-14.97%,–
COc1ccc2ncc(Cl)c(NCC3(O)CCC(NCc4ccc5c(n4)NC(=O)CS5)CC3)c2n1 (stereo not shown) [TCMDC-134671],11.29%,–
CC(C)(C)c1ccc(CN2CCC(NC(=O)c3ccc(-c4cccc(Cl)c4)s3)CC2)cc1 [TCMDC-134352],-48.88%,–
CN(C)CCNC(=O)c1ccc(-c2cnc3ccc(NCc4ccc(Cl)c(Cl)c4)nn23)cc1 [TCMDC-136678],106.7%,–
CCC(C)Oc1ccc(CCCON2C(N)=NC(N)=NC2(C)C)cc1 (stereo not shown) [TCMDC-131784],25.06%,–
O=C(Nc1ccc(N2CCN(Cc3ccccc3)CC2)cc1)c1cccs1 [TCMDC-124320],-18.09%,–
COc1ccc(CNC2CCN(C)CC2)cc1-c1ccc(S(=O)(=O)NCc2cccnc2)s1 [TCMDC-132261],20.62%,–
CN1CCN(CCCN(Cc2cccc(-c3ccc(CNC4CCCC4)cc3)c2)C(=O)/C=C/c2ccccc2)CC1 [TCMDC-140544],99.25%,–
COc1cc(Nc2nc(N)c3cc(OC)c(OC)cc3n2)cc(OC)c1.Cl [TCMDC-131884],-87.65%,–
COc1ccccc1CCNc1nc(C)cc(N[C@@H](CC(C)C)C(=O)Nc2ccccc2)n1 [TCMDC-134808],19.68%,–
Cc1nnc2c(NC(=O)NC3CCCC3)cc3cc(-c4ccc(CN5CCN(C)CC5)cc4)ccc3n12 [TCMDC-136717],93.03%,–
O=C(NCCCCN1CCC(c2c[nH]c3ccc(-c4ccccc4)cc23)CC1)c1ccc(-c2ccccc2)cc1 [TCMDC-139064],108.8%,–
CCCNC(=O)CN1CN(c2ccccc2)C2(CCN(C(=O)c3ccc(C(C)(C)C)cc3)CC2)C1=O [TCMDC-125173],-65.45%,–
Cc1cccc2nc(-c3ccc(-c4cccc(NC(=O)COc5ccccc5C(N)=O)c4)s3)[nH]c12 [TCMDC-132133],0.7486%,–
Cc1cccc(CNc2nc(C)cc(NCCC(=O)Nc3ccccc3)n2)c1 [TCMDC-134885],25.97%,–
O=C(N[C@@H](Cc1ccccc1)[C@H](O)CNCCC(F)(F)F)c1cccc(OCC2CC2)c1 [TCMDC-136610],48.68%,–
Cc1cccc2nc(-c3cccc(-c4ccc(CNCc5cccc(N)c5)cc4)c3)[nH]c12.O=C(O)C(F)(F)F [TCMDC-132930],-5.493%,–
COc1ccc(OC)c(NC(=O)c2c(-c3c(F)cccc3Cl)noc2C)c1 [TCMDC-123664],2.719%,–
COc1ccc2nccc([C@@H](O)CN3CCC(NC(=O)Cc4cccc5c(Br)cccc45)CC3)c2c1 [TCMDC-141111],22.03%,–
COc1cc(NC(=O)/C=C/c2ccccc2Cl)cc(OCCN2CCC(O)(c3ccccc3)CC2)c1 [TCMDC-140934],-1.317%,–
COc1ccccc1-c1cccc(CNC2CCN(CC3Cn4c(=O)ccc5ccc(F)c3c54)CC2)c1 (stereo not shown) [TCMDC-134411],15.92%,–

Structure (SMILES),% Inhibition,% Inhibition (% Inhibition)
CC(=O)Nc1cccc(C(=O)Nc2cccc(-c3cccc(-c4nc5ccccc5[nH]4)c3)c2)c1 [TCMDC-132134],-16.76%,–
CCNc1cc(C(=O)N[C@@H](Cc2ccccc2)[C@H](O)CNCCC(C)(C)C)c(F)c(N2CCCCS2(=O)=O)c1 [TCMDC-135165],62.14%,–
Clc1ccc2c(N3CCCNCC3)ccnc2c1 [TCMDC-124813],-27.2%,–
Cc1cc(N)c2cc(NC(=O)c3cccc4ccccc34)ccc2n1 [TCMDC-139378],63.27%,–
CC(C)OCCCNC(=O)c1nc(-c2cccc(C(F)(F)F)c2)sc1C(C)C [TCMDC-133788],3.705%,–
COc1ccc2nccc([C@@H](O)CN3CCC(NCc4cc5oc(=O)[nH]c5cc4F)CC3)c2c1 [TCMDC-141140],3.08%,–
Cc1noc(C)c1-c1cccc(CNCc2ccc(-c3cccc(-c4nc5cc(F)ccc5[nH]4)c3)cc2)c1.O=C(O)C(F)(F)F [TCMDC-133060],13.66%,–
COC(=O)c1ccc(CC(C)NCC(O)c2cccc(Cl)c2Cl)cc1 (stereo not shown) [TCMDC-131483],20.31%,–
Fc1ccc(Nc2ccnc3cc(-c4cccc(CNCCN5CCOCC5)c4)ccc23)c(Cl)c1 [TCMDC-138414],41.76%,–
N#Cc1ccc(C(=O)Nc2ccc(-c3cccc(CN4CCCC4)c3)cc2)cc1 [TCMDC-132668],1.206%,–
CN(CCN)Cc1cccc(-c2cccc(-c3nc4ccc(F)cc4[nH]3)c2)c1 [TCMDC-132822],48.31%,–
Cc1ccc(C(=O)N2CCN(Cc3nccs3)CC2)cc1 [TCMDC-140738],3.888%,–
CCc1ccc(C2CCN(CCCCNC(=O)c3ccc(NC(=O)c4ccc(Cl)cc4)cc3)CC2)c(OC(C)=O)c1 [TCMDC-138648],96.99%,–
Cc1cccc2[nH]c(-c3cccc(-c4ccc(NC(=O)CN5CCN(C)CC5)cc4)c3)nc12 [TCMDC-136983],81.12%,–
O=S(=O)(Nc1ccc2nccc(N3CCNCC3)c2c1)c1ccc2c(Cl)cccc2c1 [TCMDC-139383],15.64%,–
N#CCCN1CCN(Cc2cccc(-c3ccc(-c4nc5ccccc5[nH]4)cc3)c2)CC1 [TCMDC-133852],-22.87%,–
NCc1ccc(CNCc2cccc(-c3cccc(-c4nc5ccc(F)cc5[nH]4)c3)c2)cc1 [TCMDC-132816],98.03%,–
CCCCCC(C)C(C)c1cc(O)c2c(c1)OC(C)(C)CC2(O)c1ccnn1C (stereo not shown) [TCMDC-131795],-1.098%,–
Cc1ccc(NC(=O)NC2CCN(c3ccnc4ccccc34)C2)cc1 (stereo not shown) [TCMDC-133576],-20.26%,–
CC(C)NCc1ccc(-c2cccc(NC(=O)c3ccc(C#N)cc3)c2)cc1 [TCMDC-132638],83.96%,–
COc1ccc2nccc([C@@H](O)CN3CCC(NCc4nc5ccc(F)cc5[nH]4)CC3)c2c1 [TCMDC-140651],-60.2%,–
CC1(C)N=C(N)N=C(N)N1c1cccc(I)c1 [TCMDC-138037],-1.195%,–
FC(F)(F)c1ccc(CNC2CCN(CC3CCCCC3)CC2)cc1 [TCMDC-141661],-50.93%,–
CN1CCC(NCc2ccc(-c3ccc(S(=O)(=O)NCc4ccccc4)cc3)cc2)CC1 [TCMDC-132227],101.8%,–
COc1ccc(-c2cccc(NC(=O)c3cccc(Cl)c3)c2)cc1CN1CCCC1 [TCMDC-132615],79.62%,–
COc1ccc(CC(Cc2ccc(OC)cc2)NCC(O)c2cccc(Cl)c2)cc1 (stereo not shown) [TCMDC-131543],12.1%,–

Structure (SMILES),% Inhibition,% Inhibition (% Inhibition)
Fc1ccc2[nH]c(-c3cccc(-c4ccc(CN5CCC(CCN6CCCCC6)CC5)cc4)c3)nc2c1 [TCMDC-133940],104.4%,–
CCOc1ccccc1CNc1nccc(NCc2ccccc2OC)n1 [TCMDC-135119],40.21%,–
O=c1cc(NCCCNCc2sc(Br)c(Br)c2Br)[nH]c2ccccc12 [TCMDC-139647],-5.668%,–
Cc1cccc2[nH]c(-c3cccc(-c4ccc(NC(=O)c5cnccc5C(F)(F)F)cc4)c3)nc12 [TCMDC-137119],66.25%,–
CC(=O)c1cccc2cc(C(=O)NC3CCC(CCN4CCc5ccc(C#N)cc5C4)CC3)[nH]c12 (stereo not shown) [TCMDC-139192],14.52%,–
CC(C)(CNC(=O)/C=C/c1ccc(Cl)c(Cl)c1)CNc1cc(=O)c2ccccc2[nH]1 [TCMDC-139404],-42.09%,–
COc1ccc(CC(=O)NC2CCN(c3ccnc4cc(Cl)ccc34)C2)cc1 (stereo not shown) [TCMDC-133665],-28.04%,–
CC[C@H](C)CNC(=O)c1cncc(-c2ccc(CN3CCC(N4CCCC4)CC3)cc2)c1 [TCMDC-134234],36.3%,–
COc1cc(Nc2nccc(-c3c(-c4cccc(NC(=O)c5c(F)cccc5F)c4)nn4ccccc34)n2)cc(OC)c1OC [TCMDC-135668],-53.25%,–
COc1cc(C=CC(=O)N2CCC(CN3CCC(c4c[nH]c5ccccc45)CC3)CC2)ccc1O [TCMDC-139913],-95.05%,–
Cc1ccc(C)c(NC(=O)CC2C(=O)N(c3ccccc3)C(=S)N2Cc2ccco2)c1 (stereo not drawn) [TCMDC-124000],88.68%,–
Cc1nnsc1C(=O)Nc1cccc(-c2cccc(-c3nc4c(C)cccc4[nH]3)c2)c1 [TCMDC-137086],-18.91%,–
CCOc1cc(Cc2cnc(N)nc2N)cc(OCC)c1-n1cccc1 [TCMDC-137295],0.7486%,–
COc1ccc(Cn2c(N3CCN(S(=O)(=O)c4ccc(OC)cc4)CC3)nc3c2c(=O)n(CC2CC2)c(=O)n3CC2CC2)cc1 [TCMDC-138935],-17.86%,–
CS(=O)(=O)CCNCc1cccc(-c2cc3c(Nc4ccc(OCc5ccccc5)cc4)ncnc3cn2)c1 [TCMDC-138240],8.889%,–
COC(=O)c1ccc(CC(C)NCC(O)c2cccc(OC(F)(F)F)c2)cc1 (stereo not drawn) [TCMDC-131487],26.86%,–
CC(C)Cn1c(Sc2ccc(C#N)c([N+](=O)[O-])c2)nnc1-c1cccs1 [TCMDC-135575],26.53%,–
CC(=O)N1CCC(C(=O)Nc2ccc(-c3cccc(-c4nc5ccc(C(F)(F)F)cc5[nH]4)c3)cc2)CC1 [TCMDC-132166],-13.72%,–
Cc1ccc(NC(=O)c2cccc(C#N)c2)cc1-c1ccc(C(=O)Nc2ccncc2)cc1 [TCMDC-133697],-8.671%,–
O=C(Nc1ccccc1Br)c1cn(-c2ccccc2)nc1-c1cccc([N+](=O)[O-])c1 [TCMDC-124624],18.14%,–
O=c1[nH]c2c(c(O)c1[N+](=O)[O-])CCC2 [TCMDC-131385],-1.405%,–
COc1ccc(S(=O)(=O)Nc2cc(C)cc(Br)c2OC)cc1N1CCN(C(=O)C(Cl)(Cl)Cl)CC1 [TCMDC-139808],8.102%,–
Oc1cccc(-c2nc3cc(C4=NC5CCCCC5N4)ccc3[nH]2)c1 (stereo not shown) [TCMDC-138108],–,-4.911%
CC(Oc1ccc(Cl)cc1)C(=O)Nc1cc(C(F)(F)F)ccc1-n1cncn1 (stereo not drawn) [TCMDC-125023],17.82%,–
